We go through seven compounds from PubChem BioAssay (NCI).

Among the test systems are NCI-H23 lung; NCI-H226 lung; NCI-H322M lung; HOP-62 NSCLC; NCI-H460 lung; HOP-92 NSCLC; NCI-H522 lung; 786-0 renal; COLO 205 colon; DU-145 prostate; K-562 leukemia; MALME-3M melanoma; MDA-MB-231 breast; RXF 393 renal; SF-268 CNS; SF-295 CNS; SF-539 CNS; UACC-257 melanoma; M14 melanoma; A549/ATCC NSCLC.
Common to all, as to assay: NCI-60 one-dose screen, 48 h (100 = growth as untreated, 0 = no growth, -100 = all killed)
What all share (details): 10 µM unless noted

Compounds without any hit were thinned out: in the full panel of roughly 83,000, 20% have a hit.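 Plates (96-well) were seeded with cells, treated with compound at one concentration, and incubated for 48 hours before percent growth was determined.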 A number with no mark means an inactive call. Active and inactive are the calls of the source. The calls were made as follows: active = growth percent below 10; inactive = the rest.

Take `O=C1c2cc3c(cc2-c2c1c1ccc(Cl)cc1c(=O)n2C[C@H](O)CO)OCO3`: the growth in the test on NCI-H23 lung was -11.4% (active); in the test with NCI-H226 lung, -77.7% (active); in the test with NCI-H322M lung, -14.3% (active); in the test with HOP-62 NSCLC it was -19.8% (active); in the test with NCI-H460 lung, -12.1% (active); in the test on HOP-92 NSCLC, -11% (active). For the same compound, the growth is -12.7% (active) in the test on NCI-H522 lung; -42.2% (active) in the test on 786-0 renal; -28.1% (active) in the test with COLO 205 colon; 3.78% (active) with DU-145 prostate; 10.4% in the test with K-562 leukemia; -26.7% (active) in the test with MALME-3M melanoma. In addition, the growth in the test on MDA-MB-231 breast was 19.5%; in the test on RXF 393 renal it was -66.6% (active); in the test on SF-268 CNS, 4.7% (active); with SF-295 CNS it was -14.8% (active); with SF-539 CNS, -33.1% (active); in the test with UACC-257 melanoma it was -36% (active). Moreover, the growth with M14 melanoma is -14.2% (active).

`Cc1cc(N2CCCCC2)nc(N2CCN(CC(=O)Nc3ccc4c(ccn4Cc4ccccc4)c3)CC2)n1`: the growth in the test with NCI-H23 lung is 59.2%; in the test with NCI-H226 lung it was 65.1%; in the test on NCI-H322M lung, 83%; in the test with HOP-62 NSCLC, 67.1%; in the test with NCI-H460 lung, 56.5%; in the test with HOP-92 NSCLC it was 23.6%. Further, the growth in the test with NCI-H522 lung was 65.1%; with 786-0 renal, 68.6%; in the test on COLO 205 colon, 48.2%; with DU-145 prostate, 79.6%; in the test on K-562 leukemia it was 35.4%; in the test with MALME-3M melanoma, 70.4%. The growth in the test with MDA-MB-231 breast is 64.3%; with RXF 393 renal, 36.2%; in the test with SF-268 CNS, 80.5%; in the test with SF-295 CNS it was 42.9%; in the test with SF-539 CNS, 80.3%; in the test on UACC-257 melanoma it was 71%. The growth in the test on M14 melanoma was 50.9%.

Consider `Cc1c2ccccc2nc2c1ccc1cccnc12`, for which the growth is 74.5% in the test with NCI-H23 lung; 96.5% in the test on NCI-H226 lung; 101% in the test with NCI-H322M lung; 105% in the test on HOP-62 NSCLC; 73.8% in the test with NCI-H460 lung; 106% in the test with HOP-92 NSCLC. The growth with NCI-H522 lung was 63.5%; in the test with A549/ATCC NSCLC it was 59.8%; with 786-0 renal, 95.8%; in the test on DU-145 prostate, 95.6%; with K-562 leukemia it was 44.1%; in the test on MALME-3M melanoma it was 88.3%. Further, the growth in the test on MDA-MB-231 breast was 103%; in the test on RXF 393 renal, 108%; in the test with SF-268 CNS it was 99.8%; in the test on SF-295 CNS it was 89.3%; in the test with SF-539 CNS it was 100%; in the test with UACC-257 melanoma, 72.3%. For the same compound, the growth in the test with M14 melanoma is 84.9%.

`O=C1Nc2ccc(F)cc2/C1=N/c1nnc(Sc2ccccc2)s1`: the growth is 87.4% in the test with NCI-H23 lung; 90.7% in the test on NCI-H226 lung; 103% in the test with NCI-H322M lung; 94.7% with HOP-62 NSCLC; 95.6% with NCI-H460 lung; 96.9% with HOP-92 NSCLC. Further, the growth in the test with NCI-H522 lung was 77.2%; in the test on A549/ATCC NSCLC it was 96.8%; in the test on 786-0 renal it was 105%; in the test with DU-145 prostate, 105%; in the test with K-562 leukemia, 79.7%; in the test with MALME-3M melanoma, 110%. The growth is 87.1% in the test with MDA-MB-231 breast; 110% with RXF 393 renal; 94.2% in the test on SF-268 CNS; 108% in the test with SF-295 CNS; 88.5% in the test on SF-539 CNS; 100% with UACC-257 melanoma. Moreover, the growth in the test on M14 melanoma is 99.2%.

Regarding `Clc1ccc(-c2cn3ccsc3n2)c(Cl)c1Cl`, the growth in the test on NCI-H23 lung is 89.8%; in the test on NCI-H226 lung, 84.6%; with NCI-H322M lung, 118%; with HOP-62 NSCLC, 84.9%; in the test on NCI-H460 lung, 105%; with HOP-92 NSCLC it was 58.8%. Further, the growth in the test on NCI-H522 lung is 81.3%; in the test on 786-0 renal, 103%; in the test on COLO 205 colon, 94.9%; with DU-145 prostate, 76.2%; with K-562 leukemia it was 73.1%; in the test on MALME-3M melanoma, 117%. Besides, the growth was 76.1% in the test with MDA-MB-231 breast; 95.2% in the test with RXF 393 renal; 102% in the test with SF-268 CNS; 91.8% in the test on SF-295 CNS; 88% in the test on SF-539 CNS; 87.7% in the test on UACC-257 melanoma. Further, the growth in the test on M14 melanoma is 98.7%.

Consider `CCCCCCCCCCCCCCCCOC(=O)c1c(C)[nH]c(/C=C2\N=C(c3ccc[nH]3)C=C2OC)c1C`, for which the growth with NCI-H23 lung was 48.8%; in the test with NCI-H226 lung, 6.67% (active); in the test on NCI-H322M lung, 82.7%; in the test on HOP-62 NSCLC it was 54.2%; in the test on NCI-H460 lung, 13.3%; in the test with HOP-92 NSCLC, -12.6% (active). In addition, the growth with NCI-H522 lung was 27.1%; in the test with 786-0 renal, 11.3%; with COLO 205 colon, 33.6%; in the test with DU-145 prostate, 49.3%; in the test on K-562 leukemia it was 38.3%; with MALME-3M melanoma, 68.4%. The growth with MDA-MB-231 breast was 46.6%; with RXF 393 renal it was 32%; in the test on SF-268 CNS, 69.6%; in the test on SF-295 CNS it was 68.7%; in the test on SF-539 CNS, 63.6%; with UACC-257 melanoma, 86.1%. In the test on M14 melanoma, the growth is -17.1% (active).

Regarding `COc1cccc(/C=C2\COc3ccc(O)cc3C2=O)c1`, the growth was 93.7% in the test with NCI-H23 lung; 105% in the test on NCI-H226 lung; 106% in the test on NCI-H322M lung; 95% in the test with HOP-62 NSCLC; 99.6% in the test on NCI-H460 lung; 91.9% in the test on HOP-92 NSCLC. Further, the growth was 56.1% in the test on NCI-H522 lung; 87.4% in the test with A549/ATCC NSCLC; 78.3% with 786-0 renal; 89% with DU-145 prostate; 5.52% (active) in the test with K-562 leukemia; 91.1% with MALME-3M melanoma. Further, the growth was 49.7% in the test with MDA-MB-231 breast; 105% in the test on RXF 393 renal; 91.1% in the test on SF-268 CNS; 103% in the test with SF-295 CNS; 88.5% with SF-539 CNS; 111% with UACC-257 melanoma. Further, in the test on M14 melanoma, the growth is 83.4%.
